Data: article PMC4336329 (PLoS ONE, 2015)
In all, about 310,000 compounds went through this assay and about 14,000 (4.5%) showed an effect of 50% or more. The effect is printed as a negative number. The sample as a whole holds a higher share of strong results than the screen did.

target: human ether-à-go-go-related gene (hERG) potassium channel (human, UniProt Q12809); test: primary screen, population patch clamp on CHO cells stably expressing hERG; higher = less effect of the substance
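Note: peak tail current of the secondary pulse compared with the same well before compound.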

Sequence of human ether-à-go-go-related gene (hERG) potassium channel (Q12809 whole entry, looked up): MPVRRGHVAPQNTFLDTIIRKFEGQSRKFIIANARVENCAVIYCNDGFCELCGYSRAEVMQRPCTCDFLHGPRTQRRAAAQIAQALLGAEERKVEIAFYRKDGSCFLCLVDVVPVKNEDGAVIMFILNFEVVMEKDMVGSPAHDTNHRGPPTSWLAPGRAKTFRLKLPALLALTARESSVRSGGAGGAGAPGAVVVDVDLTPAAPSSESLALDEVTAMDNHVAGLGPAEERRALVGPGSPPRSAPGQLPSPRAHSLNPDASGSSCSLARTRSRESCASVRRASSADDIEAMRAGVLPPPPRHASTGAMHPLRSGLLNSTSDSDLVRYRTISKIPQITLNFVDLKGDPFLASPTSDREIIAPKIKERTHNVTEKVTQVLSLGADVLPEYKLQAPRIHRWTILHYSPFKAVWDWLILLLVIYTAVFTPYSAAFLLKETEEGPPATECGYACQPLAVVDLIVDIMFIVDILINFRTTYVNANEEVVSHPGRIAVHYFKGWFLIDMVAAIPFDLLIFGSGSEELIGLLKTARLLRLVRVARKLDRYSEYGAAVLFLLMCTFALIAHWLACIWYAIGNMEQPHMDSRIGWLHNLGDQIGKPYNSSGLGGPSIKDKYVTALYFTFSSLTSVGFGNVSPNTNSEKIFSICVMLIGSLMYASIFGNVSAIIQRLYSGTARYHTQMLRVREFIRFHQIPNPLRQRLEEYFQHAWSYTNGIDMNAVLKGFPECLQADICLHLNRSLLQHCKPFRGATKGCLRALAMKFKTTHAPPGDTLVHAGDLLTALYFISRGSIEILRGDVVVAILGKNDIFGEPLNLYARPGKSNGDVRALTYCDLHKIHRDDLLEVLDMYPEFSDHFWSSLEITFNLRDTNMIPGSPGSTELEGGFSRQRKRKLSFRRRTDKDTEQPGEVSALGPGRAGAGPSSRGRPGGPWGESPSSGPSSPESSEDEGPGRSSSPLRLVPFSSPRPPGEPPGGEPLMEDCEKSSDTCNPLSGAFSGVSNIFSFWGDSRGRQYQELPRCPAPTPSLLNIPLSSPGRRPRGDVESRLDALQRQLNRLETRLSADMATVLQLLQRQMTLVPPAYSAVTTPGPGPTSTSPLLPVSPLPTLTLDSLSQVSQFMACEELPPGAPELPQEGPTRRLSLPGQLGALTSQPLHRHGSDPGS

SMILES	hERG current change (%, negative = inhibition) at 10uM [%]
Cc1cc(Cl)c(S(=O)(=O)NC2CCCC2)cc1OCC(=O)NC1CCCCC1	-7.18
NS(=O)(=O)c1cccc(NC(=O)Cc2ccc(Cl)c(Cl)c2)c1	6.09
O=C(OCC(=O)N1CCCC1)c1ccc(NS(=O)(=O)c2cccs2)cc1O	17.1
CC1CCN(CC(=O)c2cccc(C(F)(F)F)c2)CC1.O=C(O)C(=O)O	7.63
Cc1ccc(S(=O)(=O)N2CCn3cccc3C2C)cc1 (stereo not shown)	-22.7
COc1ccc(/C=N\NC(=O)c2ccccc2)cc1COc1ccccc1	20.6
O=C(Cn1nnc(-c2ccccc2Cl)n1)N1CCN(S(=O)(=O)c2ccc(Cl)cc2)CC1	-18
Cc1ccc(NC(=O)CNCC(c2ccccc2)N(C)C)cc1F.O=C(O)C(=O)O (stereo not shown)	-38.1
CC(C)(C)c1ccc(S(=O)(=O)n2c(CN3CCOCC3)nc3ccccc32)cc1	3.73
CCN1CCCC1CNCc1ccc(Cl)cc1Cl.Cl (stereo not shown)	-64.6
CCCCNC(=O)c1ccc(CS(=O)(=O)c2cccc(C(F)(F)F)c2)o1	-53.5
CCOC(=O)c1ccc(NC(=S)N2CCSC2c2ccc(Br)cc2)cc1 (stereo not shown)	5.4
Cc1ccc(NC(=O)C2CCCN2C(=O)c2cccs2)cc1C (stereo not shown)	-25.5
O=C(NCCc1ccc(Cl)cc1)C(=O)c1c[nH]c2ccccc12	-10.8
COc1cc(NC(=O)CN(c2cc(C)cc(C)c2)S(=O)(=O)c2c(C)[nH]c(=O)[nH]c2=O)cc(OC)c1	-27.8
CCN(CC)C(=O)C1CCN(S(=O)(=O)c2ccc(-n3cnnn3)cc2)CC1	-30
CCOCCCNC(=S)NC1CC2CCC(C1)N2Cc1ccccc1 (stereo not shown)	-23
CCOc1cc(C#N)ccc1OCC(=O)N1CCN(C(=O)c2cccs2)CC1	-67.7
COc1ccccc1C1CC(c2ccc(Cl)cc2)Nc2ncnn21 (stereo not shown)	-44.8
COc1ccc(C(=O)N2CCN(c3cccc(Cl)c3)CC2)c(OC)c1	-44.6
CCOc1cc(NS(C)(=O)=O)c(OCC)cc1NC(=O)c1cccs1	-15.8
COc1ccc(S(=O)(=O)NCc2cccnc2)cc1NC(=O)c1ccc(C)cc1	-17.6

SMILES	hERG current change (%, negative = inhibition) at 10uM [%]
COc1ccc(C(CNC(=O)COc2ccc([N+](=O)[O-])cc2)N2CCCCC2)cc1 (stereo not shown)	-69.9
COC(=O)c1ccc(-n2c(C)cc(C(=O)COC(=O)CC3Sc4ccccc4NC3=O)c2C)cc1 (stereo not shown)	28.5
CCC(=NCc1ccccc1)c1c(C(F)(F)F)[nH]n(-c2nc3ccccc3s2)c1=O	12.6
O=C(O)c1ccccc1C(=O)Nn1cnnc1	10.6
CC(=O)c1c(NCCc2ccccc2)nc(=S)n(-c2ccccc2)c1C	7.04
Cc1c(C(=O)NCCSCc2ccco2)cccc1[N+](=O)[O-]	-5.94
C=CCn1c(O)c(N=NC(=O)c2cccnc2)c2cc(Br)ccc21	-16.1
Cc1cc2oc(=O)cc(CN3CCCCC3C)c2cc1Cl (stereo not shown)	-0.834
COc1ccc(C(=O)NCc2cc(C)nc3ccccc23)cc1OC	-8.56
CC[N+]12CCC(CC1)C(=C(c1ccccc1)c1ccccc1)C2.[Br-]	-73.6
Cl.Clc1ccc(OCCCCN2CCc3ccccc3C2)cc1	-68.1
CC12CCC(=O)N1C(C(=O)Nc1ccc(F)cc1)CS2 (stereo not shown)	12.4
CCN(CC(=O)NCc1ccc(Cl)cc1)C(=O)CSc1cccc(C(F)(F)F)c1	-23.3
CCN1CCCC1CNC(=O)C1CCN(Cc2nc(-c3cccc(Br)c3)oc2C)CC1 (stereo not shown)	-9.4
CN(C)C(=O)NC(Nc1cccc([N+](=O)[O-])c1)C(Cl)(Cl)Cl (stereo not shown)	-27.1
Cc1ccc(N(CC(O)Cn2c3ccccc3c3ccccc32)S(C)(=O)=O)cc1 (stereo not shown)	9.82
CCOc1ccc2c(c1)ncn2Cc1ccccc1	8.33
O=C(NCc1ccc2c(c1)OCO2)Nc1ccc([N+](=O)[O-])cc1	21.1
Cc1cccc(C)c1OCC(O)Cn1c2ccccc2c2ccccc21 (stereo not shown)	6.83
Cc1ccc(SCc2nc3ncccn3c2Br)cc1	-68
CC(C)(C)c1ccc(/C=N/OCC(=O)NCc2ccc(F)cc2)cc1	-2.59
